What is called AC50 is the concentration giving half of the maximal activity seen.

Test [1] can be described thus: ATG_GLI_CIS: Attagene CIS-FACTORIAL HepG2 Assay for human Zinc Finger Protein GLI1 (AID 2282945). To be noted: HepG2, Attagene cis-factorial reporter mRNA, GLI element; actives raise or lower the signal. An outline of the steps:
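Bidirectional curve fits relative to DMSO, using reporter mRNA levels from RT-PCR plus capillary electrophoresis. Cells were HepG2 transiently carrying cis-regulated reporter constructs, harvested 24 h after dosing.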

In test [2] the target is Bile acid receptor (Homo sapiens) (UniProt Q96RI1). Put plainly: ATG_IR1_CIS: Attagene CIS-FACTORIAL HepG2 Assay for human Nuclear Receptor Subfamily 1 Group H Member 4 (NR1H4), IR1 submotif (AID 2282946). To be noted: IR1 reporter transcription, actives raise or lower the signal. An outline of the steps: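 HepG2 cells transiently transfected with multiplexed cis-element reporter units read endogenous transcription factor activity. After 24 h compound exposure, reporter mRNA was quantified by RT-PCR, fluorescent labelling, HpaI digestion and capillary electrophoresis; bidirectional fitting versus DMSO baseline.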

Test [3] in a line: ATG_ISRE_CIS: Attagene CIS-FACTORIAL HepG2 Assay for human Interferon Regulatory Factor 1 (IRF1) binding to an Interferon-Stimulated Response Element (ISRE) (AID 2282948). To be noted: HepG2 ISRE cis-reporter (Attagene), mRNA transcription readout; actives raise or lower the signal. The gist of the method: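 Signal reflects induction or loss of ISRE-linked reporter mRNA in transiently transfected HepG2 cells after a 24 h treatment, detected by fluorescent RT-PCR fragments on capillary electrophoresis and normalised to DMSO.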

The nature of test [4]: ATG_M_32_CIS: Attagene CIS-FACTORIAL HepG2 Assay for M32 Transcription Factor (Internal Marker) (AID 2282949).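 Also: background control marker of the multiplexed CIS panel rather than a real target.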 To be noted: HepG2 Attagene cis-factorial M32 reporter, mRNA; actives raise or lower the signal. The gist of the method:
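Transient MRTU transfection of HepG2; 24 h compound treatment; TriZol RNA, oligo(dT) RT, reporter PCR, 6-FAM primer extension, HpaI cut, CE. Gain/loss of signal vs DMSO.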

Test [5] is described as follows: ATG_M_06_CIS: Attagene CIS-FACTORIAL HepG2 Assay for M06 Transcription Factor (Internal Marker) (AID 2282950). To be noted: HepG2 Attagene CIS-FACTORIAL M06 internal marker reporter; actives raise or lower the signal. The gist of the method: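 Terse: HepG2, transient MRTU transfection (FuGene 6), 24 h dosing; total RNA, oligo(dT) RT, PCR, FAM label, HpaI cut, capillary electrophoresis; bidirectional fit vs DMSO baseline; background-control endpoint.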

Test [6] has as its target Hepatocyte nuclear factor 6 (Homo sapiens) (UniProt Q9UBC0). In words: ATG_HNF6_CIS: Attagene CIS-FACTORIAL HepG2 Assay for human Hepatocyte Nuclear Factor 6 (HNF6) (AID 2282952). To be noted: HepG2 Attagene cis-factorial HNF6 reporter transcription; actives raise or lower the signal. The gist of the method: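 Twenty-four-hour chemical treatment of reporter-transfected HepG2 cells precedes RNA isolation, DNase-treated reverse transcription and PCR of reporter sequences. Labelled fragments are sized by capillary electrophoresis and fitted bidirectionally versus DMSO.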

Test [7] in a line: ATG_MRE_CIS: Attagene CIS-FACTORIAL HepG2 Assay for human Metal Responsive Element (MRE) (AID 2282954). To be noted: HepG2 MRE cis-reporter transcription, Attagene multiplex; actives raise or lower the signal. The gist of the method: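 Multiplexed cis-reporter assay in human HepG2 liver cells, 24 h incubation with test chemical. Reporter transcripts measured by RT-PCR and capillary electrophoresis; values from bidirectional curve fitting versus DMSO.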

In test [8] the target is Paired box protein Pax-6 (Homo sapiens) (UniProt P26367). Put plainly: ATG_Pax6_CIS: Attagene CIS-FACTORIAL HepG2 Assay for human Paired Box 6 (PAX6) (AID 2282956). To be noted: HepG2 CIS-FACTORIAL PAX6 reporter transcription, RNA readout; actives raise or lower the signal. An outline of the steps:
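Values derive from bidirectional curve fitting of reporter mRNA signal relative to DMSO. HepG2 cells bearing transfected cis-regulated MRTUs were exposed for 24 h; transcripts were read by RT-PCR and capillary electrophoresis.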

A short description of test [9]: ATG_PXRE_CIS: Attagene CIS-FACTORIAL HepG2 Assay for human Pregnane X Receptor Element (PXRE) (AID 2282957). To be noted: HepG2 Attagene CIS-FACTORIAL PXRE reporter, mRNA; actives raise or lower the signal. An outline of the steps: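 Bidirectional activity, baselined to DMSO, derived from reporter mRNA fluorescence (RT-PCR plus capillary electrophoresis) in HepG2 cells bearing cis-promoter reporter units, 24 h exposure.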

The nature of test [10]: ATG_RORE_CIS: Attagene CIS-FACTORIAL HepG2 Assay for human RAR-related Orphan Receptor Element (RORE) (AID 2282959). To be noted: HepG2 Attagene cis-factorial RORE reporter, mRNA; actives raise or lower the signal. An outline of the steps:
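RORE reporter transcripts reflecting endogenous factor activity were read after 24 h compound exposure of transfected HepG2 cells, using reverse transcription, PCR, fluorescent labelling and capillary electrophoresis sizing. Gain or loss fitted against DMSO.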

The target in test [11] is Transcription factor Sp1 (Homo sapiens) (UniProt P08047). In words: ATG_Sp1_CIS: Attagene CIS-FACTORIAL HepG2 Assay for human Specificity Protein 1 (Sp1) (AID 2282961). To be noted: HepG2 Sp1 cis-reporter transcription, actives raise or lower the signal. The gist of the method:
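Read-out is reporter transcript level, measured by RT-PCR and fluorescent capillary electrophoresis after 24 h chemical treatment. System: transiently transfected HepG2 cells reporting endogenous transcription factor activity; gain or loss fitted against DMSO baseline.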

The nature of test [12]: ATG_SREBP_CIS: Attagene CIS-FACTORIAL HepG2 Assay for human Sterol Regulatory Element Binding (SREBP) (AID 2282962). To be noted: HepG2 Attagene cis-factorial SREBP reporter, mRNA; actives raise or lower the signal. The gist of the method: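 Values derive from bidirectional curve fitting with DMSO as baseline. The underlying measurement is reporter mRNA from cis-element-regulated units in transiently transfected HepG2, quantified by RT-PCR and capillary electrophoresis after 24 h exposure.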

For test [13], the target named is Signal transducer and activator of transcription 3 (Homo sapiens) (UniProt P40763). Put plainly: ATG_STAT3_CIS: Attagene CIS-FACTORIAL HepG2 Assay for human Signal Transducer and Activator of Transcription 3 (STAT3) (AID 2282963). To be noted: HepG2, Attagene cis-factorial STAT3 reporter transcription; actives raise or lower the signal. An outline of the steps: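 Cis-factorial format: endogenous transcription factors in HepG2 drive transfected reporter units. After 24 h treatment, reporter RNA was reverse-transcribed, amplified, FAM-labelled and HpaI-digested before CE analysis; activity scored in both directions against DMSO.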

Test [14] can be described thus: ATG_TA_CIS: Attagene CIS-FACTORIAL HepG2 Assay for human TA Basal Promoter (AID 2282964). To be noted: HepG2 Attagene CIS-factorial TA basal promoter reporter; actives raise or lower the signal. The gist of the method:
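Transfected HepG2, 24 h compound exposure; RNA → RT-PCR → FAM primer extension → HpaI cut → CE fluorescence. Gain/loss-of-signal fitted against DMSO negative control. Background-control readout.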

Test [15] is described as follows: ATG_GRE_CIS: Attagene CIS-FACTORIAL HepG2 Assay for human Glucocorticoid Response Elements (GRE) (AID 2282947). To be noted: HepG2 GRE cis-reporter, Attagene multiplex mRNA; actives raise or lower the signal. The gist of the method: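 Multiplexed cis-reporter mRNA induction, HepG2, 24 h post-dose. RT-PCR, FAM-labelled, HpaI-digested amplicons by CE. Bidirectional fit vs DMSO.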

Test [16] deals with Hypoxia-inducible factor 1-alpha (Homo sapiens) (UniProt Q16665). Put plainly: ATG_HIF1a_CIS: Attagene CIS-FACTORIAL HepG2 Assay for human Hypoxia Inducible Factor 1 (HIF1A) (AID 2282951). To be noted: HepG2 Attagene cis-factorial HIF1a reporter transcription; actives raise or lower the signal. The gist of the method: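 Activity is fitted in both directions relative to DMSO. Reporter transcripts are read by RT-PCR, fluorescent primer extension and capillary electrophoresis after 24 h chemical treatment. The cells are HepG2 carrying transiently transfected cis-element-driven reporter units responding to endogenous factors.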

Test [17] concerns the target Heat shock factor protein 1 (Homo sapiens) (UniProt Q00613). In words: ATG_HSE_CIS: Attagene CIS-FACTORIAL HepG2 Assay for human Heat Shock Transcription Factor 1 (HSE) (AID 2282953). To be noted: HepG2 HSE cis-reporter, Attagene RNA transcription; actives raise or lower the signal. The gist of the method: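 Read-out: fluorescence of reporter-specific RT-PCR fragments separated by capillary electrophoresis. HepG2 carrying transfected cis-element reporter units; 24 h dosing; activity fitted in both directions relative to DMSO baseline.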

Test [18] in a line: ATG_PBREM_CIS: Attagene CIS-FACTORIAL HepG2 Assay for human Phenobarbital-responsive Enhancer Module (PBREM) (AID 2282955). To be noted: HepG2 PBREM cis-reporter, Attagene multiplexed transcription; actives raise or lower the signal. The gist of the method:
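Endogenous transcription factor activity was read from reporter transcripts in transiently transfected human HepG2 liver cells after 24 h dosing. RT-PCR products were fluorescently labelled, HpaI-cut and sized by capillary electrophoresis; activity fitted bidirectionally against DMSO baseline.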

Test [19] can be described thus: ATG_PPRE_CIS: Attagene CIS-FACTORIAL HepG2 Assay for human Peroxisome Proliferator-activated Response Element (PPRE) (AID 2282958). To be noted: HepG2 PPRE cis-element reporter, Attagene transcription factor profiling; actives raise or lower the signal. An outline of the steps: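 Endogenous PPRE-driven transcription is measured in HepG2 cells carrying transfected multi-reporter constructs. Reporter transcripts are quantified by RT-PCR, HpaI digestion and capillary electrophoresis 24 h after dosing. DMSO baseline, bidirectional fit.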

Test [20] can be described thus: ATG_Sox_CIS: Attagene CIS-FACTORIAL HepG2 Assay for human SRY-box transcription factor (SOX) (AID 2282960). To be noted: HepG2 Attagene cis-factorial SOX reporter, mRNA; actives raise or lower the signal. An outline of the steps: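 Reporter transcripts, measured by RT-PCR and capillary electrophoresis of labelled fragments, report endogenous SOX transcription factor activity. Transiently transfected human HepG2 cells receive chemical for 24 h; changes in either direction are fitted relative to DMSO.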

Calls of active or inactive are those of the source. The calls were made as follows: active = hit-call score of the fitted dose curve at least 0.9, where 1 is the maximum; inactive = score below 0.9.

Chain of Heat shock factor protein 1 (Homo sapiens) (Q00613 whole entry, looked up, the tested form may be a part): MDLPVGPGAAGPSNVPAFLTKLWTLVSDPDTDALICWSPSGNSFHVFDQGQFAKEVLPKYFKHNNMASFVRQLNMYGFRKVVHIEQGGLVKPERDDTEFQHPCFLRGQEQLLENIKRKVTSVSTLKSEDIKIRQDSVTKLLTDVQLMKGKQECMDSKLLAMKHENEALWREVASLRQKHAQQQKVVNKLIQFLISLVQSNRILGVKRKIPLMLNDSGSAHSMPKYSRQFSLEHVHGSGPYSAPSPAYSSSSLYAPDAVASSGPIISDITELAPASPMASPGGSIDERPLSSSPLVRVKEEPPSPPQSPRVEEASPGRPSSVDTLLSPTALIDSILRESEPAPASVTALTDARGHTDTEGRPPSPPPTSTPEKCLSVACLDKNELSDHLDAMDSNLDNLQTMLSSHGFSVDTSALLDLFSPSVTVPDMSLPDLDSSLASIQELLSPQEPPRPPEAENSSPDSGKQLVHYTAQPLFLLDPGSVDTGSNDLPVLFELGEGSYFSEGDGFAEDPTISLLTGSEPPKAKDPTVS
Chain of Hepatocyte nuclear factor 6 (Homo sapiens) (Q9UBC0 whole entry, looked up, the tested form may be a part): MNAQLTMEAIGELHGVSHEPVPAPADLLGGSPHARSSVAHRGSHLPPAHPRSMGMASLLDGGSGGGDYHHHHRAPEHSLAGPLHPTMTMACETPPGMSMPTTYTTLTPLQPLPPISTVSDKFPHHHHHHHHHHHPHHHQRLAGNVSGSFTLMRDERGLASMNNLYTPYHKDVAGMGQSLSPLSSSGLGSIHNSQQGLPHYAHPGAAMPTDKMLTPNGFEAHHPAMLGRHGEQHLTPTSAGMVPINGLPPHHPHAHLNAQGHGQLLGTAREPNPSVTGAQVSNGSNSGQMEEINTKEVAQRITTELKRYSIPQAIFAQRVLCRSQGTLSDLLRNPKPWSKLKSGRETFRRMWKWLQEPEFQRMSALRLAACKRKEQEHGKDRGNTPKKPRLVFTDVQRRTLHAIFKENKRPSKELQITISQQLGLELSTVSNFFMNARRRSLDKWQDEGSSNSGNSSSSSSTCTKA
Chain of Hypoxia-inducible factor 1-alpha (Homo sapiens) (Q16665 whole entry, looked up): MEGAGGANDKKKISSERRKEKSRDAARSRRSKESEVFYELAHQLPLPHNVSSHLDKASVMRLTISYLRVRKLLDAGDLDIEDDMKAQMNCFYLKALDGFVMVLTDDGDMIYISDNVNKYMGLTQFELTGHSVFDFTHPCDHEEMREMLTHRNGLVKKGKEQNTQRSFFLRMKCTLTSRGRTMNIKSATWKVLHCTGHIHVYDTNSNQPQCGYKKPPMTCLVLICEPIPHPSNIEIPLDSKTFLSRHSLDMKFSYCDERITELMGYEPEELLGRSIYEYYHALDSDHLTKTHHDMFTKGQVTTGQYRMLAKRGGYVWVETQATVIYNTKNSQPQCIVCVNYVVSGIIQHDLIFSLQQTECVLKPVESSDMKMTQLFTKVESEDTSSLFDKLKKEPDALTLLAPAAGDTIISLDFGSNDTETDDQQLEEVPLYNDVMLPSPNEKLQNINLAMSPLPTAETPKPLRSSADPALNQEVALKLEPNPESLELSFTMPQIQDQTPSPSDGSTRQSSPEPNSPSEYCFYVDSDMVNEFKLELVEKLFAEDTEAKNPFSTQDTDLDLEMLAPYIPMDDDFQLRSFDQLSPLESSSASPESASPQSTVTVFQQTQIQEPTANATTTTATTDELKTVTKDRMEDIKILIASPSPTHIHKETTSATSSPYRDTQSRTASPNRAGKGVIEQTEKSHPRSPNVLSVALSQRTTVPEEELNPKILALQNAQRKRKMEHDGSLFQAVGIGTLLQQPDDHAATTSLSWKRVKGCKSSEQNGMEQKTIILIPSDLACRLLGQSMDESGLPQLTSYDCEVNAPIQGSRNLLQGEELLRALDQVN
Chain of Transcription factor Sp1 (Homo sapiens) (P08047 whole entry, looked up): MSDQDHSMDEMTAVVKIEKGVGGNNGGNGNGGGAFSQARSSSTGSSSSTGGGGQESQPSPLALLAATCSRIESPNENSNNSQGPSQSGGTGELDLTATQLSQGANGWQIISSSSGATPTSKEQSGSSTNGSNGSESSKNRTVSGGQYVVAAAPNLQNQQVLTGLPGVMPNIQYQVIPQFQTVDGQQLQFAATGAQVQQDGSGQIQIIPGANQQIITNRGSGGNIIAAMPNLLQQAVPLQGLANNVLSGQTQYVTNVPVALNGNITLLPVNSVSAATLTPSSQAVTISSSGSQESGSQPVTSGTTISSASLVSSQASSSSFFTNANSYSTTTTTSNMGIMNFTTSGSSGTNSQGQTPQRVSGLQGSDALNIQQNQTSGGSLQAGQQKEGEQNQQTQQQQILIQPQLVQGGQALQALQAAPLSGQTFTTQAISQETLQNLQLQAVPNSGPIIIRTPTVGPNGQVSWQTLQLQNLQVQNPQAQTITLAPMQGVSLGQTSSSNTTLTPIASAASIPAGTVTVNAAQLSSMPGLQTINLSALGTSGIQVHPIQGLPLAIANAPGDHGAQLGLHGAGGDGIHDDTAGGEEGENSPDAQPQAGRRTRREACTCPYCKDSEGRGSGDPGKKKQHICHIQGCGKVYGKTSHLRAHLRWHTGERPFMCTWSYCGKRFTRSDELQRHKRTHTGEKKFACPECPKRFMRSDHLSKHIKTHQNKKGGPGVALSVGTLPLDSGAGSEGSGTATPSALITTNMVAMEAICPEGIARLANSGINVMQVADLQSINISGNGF
Chain of Paired box protein Pax-6 (Homo sapiens) (P26367 whole entry, looked up): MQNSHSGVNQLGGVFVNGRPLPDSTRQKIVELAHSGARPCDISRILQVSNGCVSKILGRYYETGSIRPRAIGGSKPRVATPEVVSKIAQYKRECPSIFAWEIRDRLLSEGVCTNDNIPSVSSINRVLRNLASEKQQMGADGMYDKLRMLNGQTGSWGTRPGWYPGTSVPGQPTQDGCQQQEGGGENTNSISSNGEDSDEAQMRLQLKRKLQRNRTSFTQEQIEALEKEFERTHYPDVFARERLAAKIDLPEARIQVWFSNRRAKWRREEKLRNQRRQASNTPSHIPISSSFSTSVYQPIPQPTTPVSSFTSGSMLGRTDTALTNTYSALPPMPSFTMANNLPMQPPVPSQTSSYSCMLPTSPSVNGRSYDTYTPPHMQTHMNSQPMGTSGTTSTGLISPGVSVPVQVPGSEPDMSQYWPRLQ
Chain of Signal transducer and activator of transcription 3 (Homo sapiens) (P40763 whole entry, looked up): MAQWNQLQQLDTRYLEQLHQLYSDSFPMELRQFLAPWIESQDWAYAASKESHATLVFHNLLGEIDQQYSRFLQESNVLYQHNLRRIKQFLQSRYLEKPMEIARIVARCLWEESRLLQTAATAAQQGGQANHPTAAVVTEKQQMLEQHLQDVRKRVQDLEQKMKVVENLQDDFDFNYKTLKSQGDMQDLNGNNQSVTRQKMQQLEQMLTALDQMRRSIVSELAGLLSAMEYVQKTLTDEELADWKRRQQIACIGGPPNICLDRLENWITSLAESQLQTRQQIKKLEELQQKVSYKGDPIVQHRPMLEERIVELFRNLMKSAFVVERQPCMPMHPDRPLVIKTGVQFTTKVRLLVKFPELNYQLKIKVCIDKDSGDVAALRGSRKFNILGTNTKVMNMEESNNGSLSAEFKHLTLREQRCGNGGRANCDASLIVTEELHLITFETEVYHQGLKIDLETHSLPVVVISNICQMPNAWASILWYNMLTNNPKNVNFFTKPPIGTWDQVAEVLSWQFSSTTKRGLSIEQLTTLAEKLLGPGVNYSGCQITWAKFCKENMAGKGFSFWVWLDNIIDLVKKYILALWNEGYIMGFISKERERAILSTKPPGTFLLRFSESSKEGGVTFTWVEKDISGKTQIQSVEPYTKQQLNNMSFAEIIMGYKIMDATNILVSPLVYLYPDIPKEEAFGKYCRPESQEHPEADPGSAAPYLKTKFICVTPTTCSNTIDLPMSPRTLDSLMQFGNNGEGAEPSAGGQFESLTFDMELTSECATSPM
Chain of Bile acid receptor (Homo sapiens) (Q96RI1 whole entry, looked up): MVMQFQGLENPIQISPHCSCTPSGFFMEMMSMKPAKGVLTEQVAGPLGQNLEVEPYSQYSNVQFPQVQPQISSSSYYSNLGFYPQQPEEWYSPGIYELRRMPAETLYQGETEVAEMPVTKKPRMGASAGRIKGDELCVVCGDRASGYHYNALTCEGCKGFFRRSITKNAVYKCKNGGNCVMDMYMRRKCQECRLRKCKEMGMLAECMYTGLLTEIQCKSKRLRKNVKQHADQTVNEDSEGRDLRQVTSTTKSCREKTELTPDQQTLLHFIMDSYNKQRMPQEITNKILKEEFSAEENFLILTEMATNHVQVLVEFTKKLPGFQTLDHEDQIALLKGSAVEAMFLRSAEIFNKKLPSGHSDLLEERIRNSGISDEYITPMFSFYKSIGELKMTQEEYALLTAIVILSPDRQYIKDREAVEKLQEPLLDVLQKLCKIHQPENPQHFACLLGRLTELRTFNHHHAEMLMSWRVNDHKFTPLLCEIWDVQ

As to `CCCCc1ccc(Cl)cc1`, the compound was called inactive in test [1], in test [2], in test [3], in [4], in test [5] and in test [6]. For the same compound, the outcome in test [7], in test [8], in test [9], in test [10], in test [11] and in test [12] was inactive. Moreover, the compound was called inactive in test [13] and in test [14].
With `CC1C(C)(C)C2=C(C(=O)CCC2)C1(C)C` (stereo not drawn), the compound was called inactive in test [1], in test [15], in test [3], in [4], in test [5] and in [16]. Also, the result in [6], in test [17], in [7], in test [18], in [8] and in [19] was inactive. The result in [10], in [20], in test [11], in [12], in test [13] and in test [14] was inactive. Besides, the AC50 in test [9] is 6.01 µM (active).
Consider `COC(OC)(C(=O)c1ccccc1)c1ccccc1`, for which the compound was classed as inactive in [1], in [15], in [3], in [4], in [5] and in test [16]. The call in [6], in test [17], in [19], in [20], in test [11] and in [12] was inactive. The call in test [13] and in test [14] was inactive. The AC50 in test [7] is 43.5 µM (active); in test [18], 3.88 µM (active); in test [8], 66 µM (active); in test [9], 2.19 µM (active).
For the compound `CCCc1ccc(O)c(OC)c1`, the compound was called inactive in [1], in [15], in test [3], in test [4], in test [5] and in [16]. Further, the compound was called inactive in test [6], in test [17], in [7], in [18], in [8] and in test [10]. The result in test [20], in test [11], in test [12], in test [13] and in test [14] was inactive.
Take `C=CC(=O)OCCCCCCCCCC`: the outcome in test [1], in test [15], in test [3], in test [4], in test [5] and in [16] was inactive. For the same compound, the compound was called inactive in test [6], in test [17], in test [7], in test [18], in [8] and in test [10]. The result in [20], in test [11], in test [12], in test [13] and in [14] was inactive.
For `CC(C)(c1ccccc1)c1ccc(Nc2ccc(C(C)(C)c3ccccc3)cc2)cc1`, the compound was classed as inactive in [1], in test [15], in test [3], in test [4], in [5] and in test [16]. Also, the compound was classed as inactive in [6], in test [17], in [7], in test [18], in test [8] and in test [10]. The compound was called inactive in [20], in [11], in test [12], in [13] and in [14]. Also, the AC50 in [9] is 2.03 µM (active).
